This is an account of results in PubChem BioAssay (NCI).

Test in all cases: NCI-60 one-dose screen, 48 h (100 = growth as untreated, 0 = no growth, -100 = all killed)
For one test, the system named is SR leukemia. The note with it: 10 µM unless noted.
A further test relates to RPMI-8226 leukemia. Particulars: 10 µM unless noted.
Another test concerns OVCAR-8 ovarian. The note with it: 10 µM unless noted.
The next test has as its system OVCAR-5 ovarian. The note with it: 10 µM unless noted.
The test system of the next test is OVCAR-4 ovarian. The note with it: 10 µM unless noted.
A further test relates to SK-OV-3 ovarian. Particulars: 10 µM unless noted.
The test system of a further test is IGROV1 ovarian. The note with it: 10 µM unless noted.
A further test has as its system OVCAR-3 ovarian. Particulars: 10 µM unless noted.
The test system of the next test is HS 578T breast. The note with it: 10 µM unless noted.
Another test deals with NCI/ADR-RES ovarian. Particulars: 10 µM unless noted.
Another test deals with T-47D breast. Particulars: 10 µM unless noted.
Another test has as its system BT-549 breast. The note with it: 10 µM unless noted.
The subject of a further test is MDA-MB-435 melanoma. Particulars: 10 µM unless noted.
The subject of another test is SW-620 colon. Particulars: 10 µM unless noted.
For a further test, the system named is MCF7 breast.
The next test concerns HCT-116 colon. Particulars: 10 µM unless noted.
In another test the test system is HCC-2998 colon. The note with it: 10 µM unless noted.
In another test the test system is KM12 colon. Particulars: 10 µM unless noted.

Several values for one entry are separate records, joined by “and”; a condition that tells them apart may be missing. Equal entries are not always repeated. The panel holds about 83,000 compounds, 20% with a hit somewhere; the sample as a whole holds those more often.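 Single-dose data. Exposure time 48 hours. Values below 10 considered active.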 Activity calls are given as the source filed them.

As for `CCCCCc1cc[n+](CC(=O)c2ccccc2)cc1`, the growth is 115% (inactive) and 100% (inactive) in the test with SR leukemia; 104% (inactive) and 107% (inactive) with RPMI-8226 leukemia; 97.2% (inactive) and 99.3% (inactive) in the test on OVCAR-8 ovarian; 97.6% (inactive) and 101% (inactive) with OVCAR-5 ovarian; 110% (inactive) and 85.2% (inactive) in the test on OVCAR-4 ovarian; 101% (inactive) and 105% (inactive) in the test on SK-OV-3 ovarian. Further, the growth is 91.6% (inactive) and 108% (inactive) with IGROV1 ovarian; 94.9% (inactive) and 105% (inactive) in the test on OVCAR-3 ovarian; 106% (inactive) in the test with HS 578T breast; 98.6% (inactive) and 103% (inactive) in the test with NCI/ADR-RES ovarian; 95.4% (inactive) and 101% (inactive) in the test on T-47D breast; 95.9% (inactive) in the test on BT-549 breast. In addition, the growth was 105% (inactive) in the test with MDA-MB-435 melanoma; 96.7% (inactive) and 104% (inactive) in the test on SW-620 colon; 104% (inactive) and 93.7% (inactive) with MCF7 breast (10 µM unless noted); 95.3% (inactive) and 91.9% (inactive) in the test on HCT-116 colon; 105% (inactive) in the test with HCC-2998 colon; 102% (inactive) and 104% (inactive) in the test on KM12 colon.

`Cc1ccc(N)cc1S(=O)(=O)O`: the growth is 89.6% (inactive) and 90.4% (inactive) in the test on SR leukemia; 103% (inactive) and 102% (inactive) with RPMI-8226 leukemia; 108% (inactive) and 100% (inactive) with OVCAR-8 ovarian; 108% (inactive) and 125% (inactive) in the test with OVCAR-5 ovarian; 104% (inactive) in the test on OVCAR-4 ovarian; 106% (inactive) and 116% (inactive) with SK-OV-3 ovarian. Besides, the growth is 109% (inactive) and 113% (inactive) with IGROV1 ovarian; 108% (inactive) and 117% (inactive) with OVCAR-3 ovarian; 100% (inactive) and 94.9% (inactive) in the test on HS 578T breast; 106% (inactive) and 113% (inactive) in the test with NCI/ADR-RES ovarian; 103% (inactive) and 117% (inactive) with T-47D breast; 97.9% (inactive) with BT-549 breast. The growth is 115% (inactive) and 109% (inactive) in the test with MDA-MB-435 melanoma; 104% (inactive) and 105% (inactive) in the test with SW-620 colon; 105% (inactive) and 98.8% (inactive) in the test on MCF7 breast (10 µM unless noted); 103% (inactive) in the test on HCT-116 colon; 109% (inactive) and 108% (inactive) in the test on HCC-2998 colon; 98.7% (inactive) and 104% (inactive) in the test with KM12 colon.

In the case of `OCc1cccc(F)c1`, the growth in the test on SR leukemia is 71.1% (inactive); with RPMI-8226 leukemia it was 113% (inactive); in the test on OVCAR-8 ovarian it was 85.3% (inactive); in the test on OVCAR-5 ovarian it was 70.7% (inactive); in the test with OVCAR-4 ovarian, 113% (inactive); in the test on SK-OV-3 ovarian, 91.7% (inactive). In addition, the growth in the test on IGROV1 ovarian was 79.6% (inactive); with OVCAR-3 ovarian, 125% (inactive); with HS 578T breast, 124% (inactive); with NCI/ADR-RES ovarian, 76.5% (inactive); in the test on T-47D breast it was 94.6% (inactive); in the test on BT-549 breast, 104% (inactive). Moreover, the growth in the test with MDA-MB-435 melanoma is 98.6% (inactive); with SW-620 colon, 50% (inactive); in the test with MCF7 breast (10 µM unless noted) it was 62.1% (inactive); in the test with HCT-116 colon, 55.2% (inactive); with HCC-2998 colon it was 99.4% (inactive); in the test on KM12 colon, 108% (inactive).

`O=S(=O)(O)c1ccc2cc(O)ccc2c1`: the growth in the test on SR leukemia was 101% (inactive); in the test with RPMI-8226 leukemia it was 106% (inactive); in the test on OVCAR-8 ovarian, 102% (inactive); with OVCAR-5 ovarian, 107% (inactive); in the test on OVCAR-4 ovarian it was 112% (inactive); with SK-OV-3 ovarian, 104% (inactive). Besides, the growth in the test on IGROV1 ovarian was 109% (inactive); with OVCAR-3 ovarian it was 112% (inactive); in the test on HS 578T breast it was 104% (inactive); in the test with NCI/ADR-RES ovarian, 105% (inactive); in the test on T-47D breast, 102% (inactive); with BT-549 breast, 105% (inactive). The growth in the test with MDA-MB-435 melanoma is 107% (inactive); with SW-620 colon, 99.9% (inactive); with MCF7 breast (10 µM unless noted), 99.8% (inactive); with HCT-116 colon, 108% (inactive); in the test with HCC-2998 colon, 109% (inactive); in the test with KM12 colon it was 110% (inactive).

Take `COc1cc2oc3cc(=O)cc4oc(-c5ccccc5)cc(c2c2c1CCC(c1ccccc1)O2)c43` (stereo not given): the growth with SR leukemia is 69.6% (inactive); with RPMI-8226 leukemia it was 61.4% (inactive); in the test with OVCAR-8 ovarian, 87% (inactive); in the test with OVCAR-5 ovarian it was 106% (inactive); in the test with OVCAR-4 ovarian, 84.8% (inactive); in the test on SK-OV-3 ovarian it was 92.8% (inactive). Besides, the growth in the test with IGROV1 ovarian is 70.3% (inactive); with OVCAR-3 ovarian, 106% (inactive); in the test on HS 578T breast, 65.7% (inactive); in the test on NCI/ADR-RES ovarian, 86.6% (inactive); with T-47D breast it was 55.8% (inactive); with BT-549 breast, 78.8% (inactive). For the same compound, the growth is 69.2% (inactive) in the test with MDA-MB-435 melanoma; 100% (inactive) in the test on SW-620 colon; 30% (inactive) in the test on MCF7 breast (10 µM); 19.2% (inactive) and 3.41% (active) in the test on MCF7 breast (100 µM); 60.7% (inactive) with HCC-2998 colon; 74.3% (inactive) in the test on KM12 colon.
